Structures can show the parent of a compound that is named as a salt.
Columns and labels:
Conditions in all cases: 20 µM
[1] = tested on: Salmonella enterica typhimurium; assay: growth AUC normalised to DMSO control (fraction of control); higher = less growth inhibition, active = hit call of the paper
Procedure, shortened: (§1)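 Hemin and NAD were added to the medium for Haemophilus parainfluenzae. All pathogens, after two anaerobic passages, were inoculated at a starting OD578 of 0.01 into pre-reduced mGAM plates with 20 μM compound and 1% DMSO under breathable seals, and OD578 was read hourly for 24 h in three biological replicates. AUC of each growth curve was obtained with the trapezoidal rule up to the exponential-to-stationary transition and normalised to DMSO controls from the same plate.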

Shigella flexneri = assay: as above
Procedure, shortened: as §1

Vibrio cholerae = assay: as above
Procedure, shortened: as §1

[2] = tested on: Yersinia pseudotuberculosis; assay: as above
Procedure, shortened: as §1

P. vulgatus RND KO = assay: growth AUC normalised to DMSO control (median) (fraction of control); higher = less growth inhibition, active = hit call of the paper
Procedure, shortened: (§2)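 Anaerobic growth was tracked hourly at OD578 for 24 h in 96-well plates of mGAM seeded at OD578 0.01 with each approved-drug library compound at 20 μM and 1% DMSO. Strains had first been passaged twice overnight without oxygen. Three biological replicates were run. The reported median is the area under the curve, calculated by the trapezoidal rule on curves truncated at entry into stationary phase and normalised to vehicle wells on the same plate.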

P. vulgatus WT = assay: as above
Procedure, shortened: as §2

[3] = tested on: S. enterica typhimurium WT; assay: as above
Procedure, shortened: as §2

[4] = tested on: S. enterica typhimurium tolC KO; assay: as above
Procedure, shortened: as §2

Measured: growth AUC normalised to DMSO control
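Wherever growth AUC normalised to DMSO control (median) is given: active when median AUC fell below 0.1.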

CC1c2cccc(O)c2C(O)=C2C(=O)C3(O)C(O)=C(C(N)=O)C(=O)C(N(C)C)C3C(O)C21 (configuration not stated) [Doxycycline hydrochloride]
active: [1] 0.00452 | Shigella flexneri 0.00494 | Vibrio cholerae 0.018 | [2] 0.0395 | P. vulgatus RND KO 0.012 | P. vulgatus WT 0.00631 | [3] 0.00375 | [4] 0.00276

COc1cc2nc(N3CCN(C(=O)C4COc5ccccc5O4)CC3)nc(N)c2cc1OC (configuration not stated) [Doxazosin mesylate]
inactive: [1] 0.974 | Shigella flexneri 0.985 | Vibrio cholerae 0.942 | [2] 0.996 | P. vulgatus RND KO 0.949 | P. vulgatus WT 0.916 | [3] 0.994 | [4] 0.952

CC(=O)O[C@]1(C(C)=O)CC[C@H]2[C@@H]3C=C(Cl)C4=CC(=O)CC[C@]4(C)[C@H]3CC[C@@]21C [Chlormadinone acetate]
inactive: [1] 0.989 | Shigella flexneri 0.993 | Vibrio cholerae 1 | [2] 1 | P. vulgatus RND KO 0.945 | P. vulgatus WT 0.977 | [3] 0.998 | [4] 0.981

CN(C)CCC(c1ccccc1)c1ccccn1 (configuration not stated) [Pheniramine maleate]
inactive: [1] 0.996 | Shigella flexneri 1.04 | Vibrio cholerae 0.997 | [2] 1.01 | P. vulgatus RND KO 1.01 | P. vulgatus WT 1.02 | [3] 0.999 | [4] 1.01

COC(=O)Nc1nc2cc(Sc3ccccc3)ccc2[nH]1 [Fenbendazole]
inactive: [1] 0.996 | Shigella flexneri 1.01 | Vibrio cholerae 0.995 | [2] 1.01 | P. vulgatus RND KO 1.01 | P. vulgatus WT 1.01 | [3] 1.01 | [4] 0.987

CC(=C(CCO)SSCC1CCCO1)N(C=O)Cc1cnc(C)nc1N (stereo in doubt) [Fursultiamine hydrochloride]
inactive: [1] 1.01 | Shigella flexneri 0.965 | Vibrio cholerae 1 | [2] 1.01 | P. vulgatus RND KO 1.02 | P. vulgatus WT 0.995 | [3] 0.986 | [4] 0.999

CC/C(=C(/CC)c1ccc(O)cc1)c1ccc(O)cc1 [Diethylstilbestrol]
inactive: [1] 1 | Shigella flexneri 0.983 | Vibrio cholerae 0.93 | [2] 0.973 | P. vulgatus RND KO 0.744 | P. vulgatus WT 0.827 | [3] 1 | [4] 0.827

CCOC(=O)C1=C(C)NC(C)=C(C(=O)OC)C1c1cccc([N+](=O)[O-])c1 (configuration not stated) [Nitrendipine]
inactive: [1] 1.04 | Shigella flexneri 1 | Vibrio cholerae 1.06 | [2] 1.01 | P. vulgatus RND KO 1.09 | P. vulgatus WT 1.04 | [3] 0.996 | [4] 0.982

C[C@@H](c1ncncc1F)[C@](O)(Cn1cncn1)c1ccc(F)cc1F [Voriconazole]
inactive: [1] 0.984 | Shigella flexneri 0.959 | Vibrio cholerae 0.955 | [2] 1 | P. vulgatus RND KO 1.02 | P. vulgatus WT 1.02 | [3] 1 | [4] 0.998

Cc1c(C)c2c(c(C)c1O)CCC(C)(COc1ccc(CC3SC(=O)NC3=O)cc1)O2 (configuration not stated) [Troglitazone]
inactive: [1] 0.992 | Shigella flexneri 0.97 | Vibrio cholerae 0.986 | [2] 0.974 | P. vulgatus RND KO 0.839 | P. vulgatus WT 0.892 | [3] 0.997 | [4] 0.97

NS(=O)(=O)Cc1noc2ccccc12 [Zonisamide]
inactive: [1] 1.01 | Shigella flexneri 0.997 | Vibrio cholerae 0.997 | [2] 1 | P. vulgatus RND KO 1 | P. vulgatus WT 1 | [3] 0.998 | [4] 1.01

CCOc1cc(CC(=O)N[C@@H](CC(C)C)c2ccccc2N2CCCCC2)ccc1C(=O)O [Repaglinide]
inactive: [1] 1.03 | Shigella flexneri 1.06 | Vibrio cholerae 1.07 | [2] 1.02 | P. vulgatus RND KO 0.956 | P. vulgatus WT 1.01 | [3] 1.01 | [4] 0.981

Clc1ccc(C(Cn2ccnc2)OCc2c(Cl)cccc2Cl)c(Cl)c1 (configuration not stated) [Isoconazole]
inactive: [1] 0.997 | Shigella flexneri 1.01 | Vibrio cholerae 0.949 | [2] 1.01 | P. vulgatus RND KO 0.95 | P. vulgatus WT 0.949 | [3] 0.995 | [4] 0.953

CN1CCCN=C1/C=C/c1cccs1 [Pyrantel tartrate]
inactive: [1] 0.999 | Shigella flexneri 0.995 | Vibrio cholerae 1.01 | [2] 1.01 | P. vulgatus RND KO 1.01 | P. vulgatus WT 0.982 | [3] 1.01 | [4] 1

CC1(C)OC(=O)NC1=O [Dimethadione]
inactive: [1] 0.972 | Shigella flexneri 0.995 | Vibrio cholerae 1.01 | [2] 0.998 | P. vulgatus RND KO 1.02 | P. vulgatus WT 1 | [3] 0.99 | [4] 0.997

CCN(CCO)CCCC(C)Nc1ccnc2cc(Cl)ccc12 (configuration not stated) [Hydroxychloroquine sulfate]
inactive: [1] 1 | Shigella flexneri 0.988 | Vibrio cholerae 1.01 | [2] 1.01 | P. vulgatus RND KO 1.02 | P. vulgatus WT 1.01 | [3] 1 | [4] 0.995

C=C[C@H]1CN2CC[C@H]1C[C@@H]2[C@@H](O)c1ccnc2ccc(OC)cc12 [Quinidine hydrochloride monohydrate]
inactive: [1] 0.991 | Shigella flexneri 0.996 | Vibrio cholerae 0.985 | [2] 0.991 | P. vulgatus RND KO 0.998 | P. vulgatus WT 1.03 | [3] 0.99 | [4] 0.997

CN(C)CCOC(c1ccccc1)c1ccccc1.Cn1c(=O)c2[nH]c(Cl)nc2n(C)c1=O [Dimenhydrinate]
inactive: [1] 0.975 | Shigella flexneri 0.984 | Vibrio cholerae 0.933 | [2] 0.982 | P. vulgatus RND KO 1.01 | P. vulgatus WT 1 | [3] 0.988 | [4] 0.983

CC(CNC1CCCCC1)OC(=O)c1ccccc1 (configuration not stated) [Hexylcaine hydrochloride]
inactive: [1] 0.993 | Shigella flexneri 0.97 | Vibrio cholerae 0.996 | [2] 0.986 | P. vulgatus RND KO 1 | P. vulgatus WT 1.01 | [3] 0.995 | [4] 0.992

CC(=O)OCC(=O)[C@@]1(OC(C)=O)[C@@H](C)C[C@H]2[C@@H]3C[C@H](F)C4=CC(=O)C=C[C@]4(C)[C@@]3(F)[C@@H](O)C[C@@]21C [Diflorasone Diacetate]
inactive: [1] 1 | Shigella flexneri 0.977 | Vibrio cholerae 1.01 | [2] 1.01 | P. vulgatus RND KO 1 | P. vulgatus WT 1.03 | [3] 0.997 | [4] 1

CCCc1nc(C)c2c(=O)nc(-c3cc(S(=O)(=O)N4CCN(CC)CC4)ccc3OCC)[nH]n12 [Vardenafil]
inactive: [1] 1.01 | Shigella flexneri 1 | Vibrio cholerae 1.01 | [2] 1.01 | P. vulgatus RND KO 1.01 | P. vulgatus WT 1.01 | [3] 0.983 | [4] 0.984

CC[C@]12CCCN3CCc4c(n(c5ccccc45)[C@@](O)(C(=O)OC)C1)[C@@H]32 [Vincamine]
inactive: [1] 1.02 | Shigella flexneri 0.979 | Vibrio cholerae 0.995 | [2] 0.989 | P. vulgatus RND KO 1.02 | P. vulgatus WT 1.05 | [3] 1.02 | [4] 1

Nc1ccc(S(=O)(=O)c2ccc(N)cc2)cc1 [Dapsone]
inactive: [1] 0.982 | Shigella flexneri 0.994 | Vibrio cholerae 0.988 | [2] 1 | P. vulgatus RND KO 1.01 | P. vulgatus WT 1 | [3] 1 | [4] 0.994

C[C@]12C=CC(=O)C=C1CC[C@H]1[C@@H]3C[C@@H](O)[C@](O)(C(=O)CO)[C@@]3(C)C[C@H](O)[C@@]12F [Triamcinolone]
inactive: [1] 1 | Shigella flexneri 0.977 | Vibrio cholerae 1 | [2] 1 | P. vulgatus RND KO 1.01 | P. vulgatus WT 0.98 | [3] 0.997 | [4] 1.01

O=C(NCC1CCCCN1)c1cc(OCC(F)(F)F)ccc1OCC(F)(F)F (configuration not stated) [Flecainide acetate]
inactive: [1] 0.995 | Shigella flexneri 0.966 | Vibrio cholerae 0.988 | [2] 0.989 | P. vulgatus RND KO 1 | P. vulgatus WT 1.03 | [3] 1 | [4] 1

O=C(O)COCCN1CCN(C(c2ccccc2)c2ccc(Cl)cc2)CC1 (configuration not stated) [Cetirizine dihydrochloride]
inactive: [1] 1 | Shigella flexneri 0.994 | Vibrio cholerae 0.988 | [2] 0.981 | P. vulgatus RND KO 1 | P. vulgatus WT 1.01 | [3] 1.01 | [4] 0.994

CCOC(=O)/C=C(C)/C=C/C=C(C)/C=C/c1c(C)cc(OC)c(C)c1C [Etretinate]
inactive: [1] 1.01 | Shigella flexneri 1.03 | Vibrio cholerae 0.998 | [2] 1 | P. vulgatus RND KO 1.03 | P. vulgatus WT 1.06 | [3] 1 | [4] 0.991

Clc1cccc(Cl)c1NC1=NCCN1 [Clonidine hydrochloride]
inactive: [1] 1.01 | Shigella flexneri 1.02 | Vibrio cholerae 1.03 | [2] 1.01 | P. vulgatus RND KO 0.998 | P. vulgatus WT 1.04 | [3] 0.996 | [4] 1.01

CC[C@H]1OC(=O)[C@H](C)[C@@H](O[C@H]2C[C@@](C)(OC)[C@@H](O)[C@H](C)O2)[C@H](C)[C@@H](O[C@@H]2O[C@H](C)C[C@H](N(C)C)[C@H]2O)[C@](C)(O)C[C@@H](C)C(=O)[C@H](C)[C@@H](O)[C@]1(C)O [Erythromycin]
inactive: [3] 0.811
active: [1] 0.74 | Shigella flexneri 0.6 | Vibrio cholerae 0.0246 | [2] 0.767 | P. vulgatus RND KO 0.0145 | P. vulgatus WT 0.00909 | [4] 0.00339

From the supplement of paper PMC12350171
